The target of test [1] is CCAAT/enhancer-binding protein beta (Homo sapiens) (UniProt P17676). In words: ATG_C_EBP_CIS: Attagene CIS-FACTORIAL HepG2 Assay for human CCAAT/Enhancer Binding Protein (C/EBP) beta (AID 2282927). The settings on record: HepG2 Attagene cis-factorial transcription factor reporter; actives raise or lower the signal. The method in brief: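 Following a 24 h incubation with test chemical, transfected HepG2 cells yielded RNA whose reporter transcripts were quantified by RT-PCR and fluorescent capillary electrophoresis, with DMSO serving as baseline for bidirectional fitting.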
CCAAT/enhancer-binding protein beta (Homo sapiens), sequence (P17676 whole entry, looked up): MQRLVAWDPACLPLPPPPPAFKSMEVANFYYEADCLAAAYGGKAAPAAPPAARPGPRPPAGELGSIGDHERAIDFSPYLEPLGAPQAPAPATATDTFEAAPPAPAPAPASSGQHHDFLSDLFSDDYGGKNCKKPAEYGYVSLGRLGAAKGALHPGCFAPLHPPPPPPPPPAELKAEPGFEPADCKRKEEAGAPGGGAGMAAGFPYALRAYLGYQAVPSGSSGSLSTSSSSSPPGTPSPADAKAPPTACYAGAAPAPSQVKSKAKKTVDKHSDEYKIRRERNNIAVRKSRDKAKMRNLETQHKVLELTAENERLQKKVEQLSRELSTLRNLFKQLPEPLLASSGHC

Test [2] in a line: ATG_DR4_LXR_CIS: Attagene CIS-FACTORIAL HepG2 Assay for human Liver X Receptor (LXR), DR4 submotif (AID 2282929). The following applies: HepG2 Attagene DR4 cis-reporter, mRNA transcription; actives raise or lower the signal. The essentials: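 Transiently transfected HepG2 liver cells; cis-regulated reporters; 24 h dosing. RT-PCR plus CE read-out of reporter mRNA. DMSO baseline, bidirectional curve fitting.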

A short description of test [3]: ATG_AP_2_CIS: Attagene CIS-FACTORIAL HepG2 Assay for human Activator Protein 2 (AP-2) (AID 2282932). The settings on record: HepG2 AP-2 cis-reporter, Attagene transcription factor profiling; actives raise or lower the signal. The essentials:
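Cells (HepG2) transfected with promoter-driven reporter constructs, treated 24 h. Total RNA reverse-transcribed, reporter cDNA PCR-amplified, FAM-labelled by primer extension, digested, resolved by capillary electrophoresis. Activity fitted both directions versus DMSO.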

Test [4] deals with Transcription factor E2F1 (Homo sapiens) (UniProt Q01094). Nature of the test: ATG_E2F_CIS: Attagene CIS-FACTORIAL HepG2 Assay for human E2F Transcription Factor 1 (AID 2282935). The settings on record: HepG2 Attagene cis-reporter, E2F reporter RNA transcripts; actives raise or lower the signal. The essentials:
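First, HepG2 cells were transfected with reporter transcription units. Next, they were dosed for 24 h. Then RNA was isolated, converted to cDNA, PCR-amplified, FAM-labeled, HpaI-digested and analyzed by capillary electrophoresis.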

Test [5] in a line: ATG_E_Box_CIS: Attagene CIS-FACTORIAL HepG2 Assay for human Enhancer Box (E-box) (AID 2282936). The following applies: HepG2 E-box cis-reporter transcription, actives raise or lower the signal. The essentials:
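Endogenous transcription factor activity was sensed in human HepG2 liver cells through transfected cis-promoter reporter units. After 24 h of dosing, total RNA was reverse-transcribed and reporter cDNA resolved by capillary electrophoresis.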

Test [6] in a line: ATG_M_19_CIS: Attagene CIS-FACTORIAL HepG2 Assay for M19 Transcription Factor (Internal Marker) (AID 2282939). The following applies: HepG2 Attagene CIS-FACTORIAL M19 internal marker reporter; actives raise or lower the signal. The method in brief:
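Background-control endpoint from a multiplexed HepG2 reporter panel. Cells carrying cis-regulated reporter constructs are treated 24 h, then reporter transcripts are amplified, fluorescently labelled and sized by capillary electrophoresis. DMSO defines baseline.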

The nature of test [7]: ATG_GLI_CIS: Attagene CIS-FACTORIAL HepG2 Assay for human Zinc Finger Protein GLI1 (AID 2282945). The following applies: HepG2, Attagene cis-factorial reporter mRNA, GLI element; actives raise or lower the signal. The method in brief:
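HepG2 cells transiently transfected with cis-promoter multiplexed reporter units report endogenous transcription factor activity. After 24 h chemical exposure, reporter mRNA was quantified by RT-PCR, 6-FAM labelling, HpaI digestion and capillary electrophoresis, with bidirectional fitting against DMSO.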

Test [8] in a line: ATG_ISRE_CIS: Attagene CIS-FACTORIAL HepG2 Assay for human Interferon Regulatory Factor 1 (IRF1) binding to an Interferon-Stimulated Response Element (ISRE) (AID 2282948). The following applies: HepG2 ISRE cis-reporter (Attagene), mRNA transcription readout; actives raise or lower the signal. The essentials: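 Multiplexed mRNA reporter readout in human liver HepG2 cells: cis-element-driven reporters transfected, compound added for 24 h, transcripts amplified, fluorescently labelled and sized by capillary electrophoresis; curve fitting bidirectional against DMSO.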

A short description of test [9]: ATG_M_32_CIS: Attagene CIS-FACTORIAL HepG2 Assay for M32 Transcription Factor (Internal Marker) (AID 2282949).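 Further: background control marker of the multiplexed CIS panel rather than a real target.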 The following applies: HepG2 Attagene cis-factorial M32 reporter, mRNA; actives raise or lower the signal. The method in brief:
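HepG2 transfectants (cis-regulated reporter transcription units) dosed 24 h. Reporter mRNA by RT-PCR plus CE, analysed as gain or loss relative to DMSO.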

A short description of test [10]: ATG_PXRE_CIS: Attagene CIS-FACTORIAL HepG2 Assay for human Pregnane X Receptor Element (PXRE) (AID 2282957). The settings on record: HepG2 Attagene CIS-FACTORIAL PXRE reporter, mRNA; actives raise or lower the signal. The essentials:
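Using HepG2 transfected with multiple reporter transcription units, endogenous factor-driven transcription was scored as reporter mRNA after 24 h exposure.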

Test [11] is described as follows: ATG_Sox_CIS: Attagene CIS-FACTORIAL HepG2 Assay for human SRY-box transcription factor (SOX) (AID 2282960). The following applies: HepG2 Attagene cis-factorial SOX reporter, mRNA; actives raise or lower the signal. The method in brief:
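Fluorescence-labelled cDNA fragments from reporter transcripts, sized by CE, give the signal. Cells: HepG2, transiently transfected with cis-regulated reporter units. Exposure 24 h; DMSO negative control; bidirectional curve fitting.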

Test [12] has as its target Transcription factor Sp1 (Homo sapiens) (UniProt P08047). Nature of the test: ATG_Sp1_CIS: Attagene CIS-FACTORIAL HepG2 Assay for human Specificity Protein 1 (Sp1) (AID 2282961). The settings on record: HepG2 Sp1 cis-reporter transcription, actives raise or lower the signal. The method in brief: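 Chemicals are dosed onto HepG2 cells transfected with multiple cis-promoter reporter constructs, and after 24 h reporter RNA is reverse-transcribed, PCR-amplified and resolved by capillary electrophoresis for fluorescence quantitation; activity is scored up or down against DMSO.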

The target in test [13] is Signal transducer and activator of transcription 3 (Homo sapiens) (UniProt P40763). Nature of the test: ATG_STAT3_CIS: Attagene CIS-FACTORIAL HepG2 Assay for human Signal Transducer and Activator of Transcription 3 (STAT3) (AID 2282963). The settings on record: HepG2, Attagene cis-factorial STAT3 reporter transcription; actives raise or lower the signal. The essentials: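 HepG2, MRTU-transfected, 24 h dosing. RNA → RT → PCR → FAM label → HpaI → CE. Bidirectional fit vs DMSO.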
Signal transducer and activator of transcription 3 (Homo sapiens), sequence (P40763 whole entry, looked up): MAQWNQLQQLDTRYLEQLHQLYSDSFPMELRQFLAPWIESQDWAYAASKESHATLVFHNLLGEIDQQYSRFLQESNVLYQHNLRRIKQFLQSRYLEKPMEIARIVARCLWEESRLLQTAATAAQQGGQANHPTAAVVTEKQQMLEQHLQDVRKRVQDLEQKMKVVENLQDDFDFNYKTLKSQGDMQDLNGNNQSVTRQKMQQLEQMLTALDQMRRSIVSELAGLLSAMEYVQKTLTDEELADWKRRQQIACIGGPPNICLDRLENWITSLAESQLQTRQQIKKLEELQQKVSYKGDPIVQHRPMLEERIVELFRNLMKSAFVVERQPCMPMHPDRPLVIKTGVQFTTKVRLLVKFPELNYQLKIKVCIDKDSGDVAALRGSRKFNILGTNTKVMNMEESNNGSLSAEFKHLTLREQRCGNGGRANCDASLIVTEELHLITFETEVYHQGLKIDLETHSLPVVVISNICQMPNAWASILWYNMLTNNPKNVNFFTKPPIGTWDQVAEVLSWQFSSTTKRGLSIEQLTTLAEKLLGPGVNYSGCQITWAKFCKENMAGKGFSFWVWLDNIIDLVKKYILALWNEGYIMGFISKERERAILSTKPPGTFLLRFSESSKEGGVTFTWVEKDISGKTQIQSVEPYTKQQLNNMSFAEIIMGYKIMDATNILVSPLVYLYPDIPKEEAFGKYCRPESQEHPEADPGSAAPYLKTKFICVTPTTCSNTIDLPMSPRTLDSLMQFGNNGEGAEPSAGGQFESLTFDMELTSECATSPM

Test [14] is described as follows: ATG_TA_CIS: Attagene CIS-FACTORIAL HepG2 Assay for human TA Basal Promoter (AID 2282964). The settings on record: HepG2 Attagene CIS-factorial TA basal promoter reporter; actives raise or lower the signal. The essentials:
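Steps: transfect HepG2 with MRTUs; dose 24 h; isolate RNA, DNase-treat, reverse-transcribe; PCR and FAM-label reporter cDNA; digest with HpaI 2h at 37 C; run capillary electrophoresis. Activity fitted both directions against DMSO.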

The nature of test [15]: ATG_TCF_b_cat_CIS: Attagene CIS-FACTORIAL HepG2 Assay for human T-Cell-Factor with beta-catenin (TCF/b-cat) (AID 2282965). The settings on record: HepG2 TCF/beta-catenin cis-reporter transcription, actives raise or lower the signal. The method in brief:
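Using capillary electrophoresis as the read-out, labelled reporter cDNA fragments from transiently transfected HepG2 were sized and quantified. Exposure lasted 24 hours; activity in either direction was referenced to DMSO.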

A short description of test [16]: ATG_TAL_CIS: Attagene CIS-FACTORIAL HepG2 Assay for human TAL Basal Promoter (AID 2282966).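 Further: background control endpoint measuring basal TAL promoter reporter mRNA not a specific factor.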 The settings on record: HepG2 Attagene cis-factorial TAL promoter reporter; actives raise or lower the signal. The essentials:
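After 24 hours of chemical exposure, transfected HepG2 cells yielded RNA that was converted to 6-FAM-labelled, HpaI-digested reporter fragments for capillary electrophoresis. Values derive from bidirectional fitting against DMSO controls.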

The target in test [17] is X-box-binding protein 1 (Homo sapiens) (UniProt P17861). Nature of the test: ATG_Xbp1_CIS: Attagene CIS-FACTORIAL HepG2 Assay for human X-box Binding Protein 1 (XBP1) (AID 2282972). The following applies: HepG2 XBP1 cis-element reporter, Attagene multiplex; actives raise or lower the signal. The essentials: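 Multiplexed cis-reporter readout in transfected HepG2 liver cells. Exposure lasted 24 hours. Activity in either direction was fitted against DMSO as negative control and baseline.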
X-box-binding protein 1 (Homo sapiens), sequence (P17861 whole entry, looked up): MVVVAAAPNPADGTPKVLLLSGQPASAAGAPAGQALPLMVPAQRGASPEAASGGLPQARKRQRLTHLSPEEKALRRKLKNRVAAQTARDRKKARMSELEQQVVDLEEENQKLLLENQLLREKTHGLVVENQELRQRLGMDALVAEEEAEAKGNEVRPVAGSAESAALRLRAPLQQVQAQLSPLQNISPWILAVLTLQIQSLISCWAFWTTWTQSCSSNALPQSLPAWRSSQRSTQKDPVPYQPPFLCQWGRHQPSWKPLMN

The target of test [18] is Transcriptional activator Myb (Homo sapiens) (UniProt P10242). Nature of the test: ATG_Myb_CIS: Attagene CIS-FACTORIAL HepG2 Assay for human Myeloblastosis (Myb) Proto-Oncogene Transcription Factor (AID 2282986). The following applies: HepG2 Attagene CIS-FACTORIAL Myb reporter transcription; actives raise or lower the signal. The method in brief:
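Using HepG2 liver cells bearing transiently transfected cis-promoter reporter constructs, the assay measures induction or loss of reporter mRNA after 24 hours of dosing. Detection used fluorescently labeled RT-PCR products separated by capillary electrophoresis.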

In test [19] the target is Myc proto-oncogene protein (Homo sapiens) (UniProt P01106). Nature of the test: ATG_Myc_CIS: Attagene CIS-FACTORIAL HepG2 Assay for human Myelocytomatosis (Myc) Proto-Oncogene Transcription Factor (AID 2282990). The settings on record: HepG2, Attagene cis-reporter transcription factor activity; actives raise or lower the signal. The method in brief: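 Multiplexed cis-reporter transcription in HepG2 cells after 24 h chemical treatment. Reporter mRNA measured by RT-PCR and capillary electrophoresis fluorescence; activity fitted bidirectionally against DMSO control.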
Myc proto-oncogene protein (Homo sapiens), sequence (P01106 whole entry, looked up): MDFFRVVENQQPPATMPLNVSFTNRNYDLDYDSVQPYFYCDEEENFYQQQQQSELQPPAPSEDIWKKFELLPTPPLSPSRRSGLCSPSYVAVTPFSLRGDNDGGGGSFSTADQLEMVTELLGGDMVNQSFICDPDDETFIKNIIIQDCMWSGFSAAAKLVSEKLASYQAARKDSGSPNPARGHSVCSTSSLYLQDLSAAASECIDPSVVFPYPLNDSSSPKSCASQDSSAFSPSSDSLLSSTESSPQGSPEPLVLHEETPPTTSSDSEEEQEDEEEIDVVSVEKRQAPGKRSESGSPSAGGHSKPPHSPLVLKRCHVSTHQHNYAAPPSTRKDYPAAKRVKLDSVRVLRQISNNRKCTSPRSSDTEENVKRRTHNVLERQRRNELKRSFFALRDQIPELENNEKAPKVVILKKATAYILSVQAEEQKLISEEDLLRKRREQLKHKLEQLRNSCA

Test [20] is described as follows: ATG_Oct_MLP_CIS: Attagene CIS-FACTORIAL HepG2 Assay for human Octamer-Binding Transcription Factor (Oct) (AID 2282993). The settings on record: HepG2 Attagene cis-factorial Oct reporter, mRNA; actives raise or lower the signal. The essentials:
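Multiplexed cis-reporter assay in human liver HepG2 cells, 24 h incubation. Reporter RNA amplified and labelled, then resolved by capillary electrophoresis; DMSO serves as negative control and baseline.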

Among the data in PubChem BioAssay (EPA / NIEHS) are outcome and AC50 values, retold here.

Molecules are shown by their SMILES. Active and inactive are the calls of the source. How the source made its calls: active means hit-call score of the fitted dose curve at least 0.9, where 1 is the maximum; inactive means score below 0.9.

Transcriptional activator Myb (Homo sapiens), sequence (P10242 whole entry, looked up): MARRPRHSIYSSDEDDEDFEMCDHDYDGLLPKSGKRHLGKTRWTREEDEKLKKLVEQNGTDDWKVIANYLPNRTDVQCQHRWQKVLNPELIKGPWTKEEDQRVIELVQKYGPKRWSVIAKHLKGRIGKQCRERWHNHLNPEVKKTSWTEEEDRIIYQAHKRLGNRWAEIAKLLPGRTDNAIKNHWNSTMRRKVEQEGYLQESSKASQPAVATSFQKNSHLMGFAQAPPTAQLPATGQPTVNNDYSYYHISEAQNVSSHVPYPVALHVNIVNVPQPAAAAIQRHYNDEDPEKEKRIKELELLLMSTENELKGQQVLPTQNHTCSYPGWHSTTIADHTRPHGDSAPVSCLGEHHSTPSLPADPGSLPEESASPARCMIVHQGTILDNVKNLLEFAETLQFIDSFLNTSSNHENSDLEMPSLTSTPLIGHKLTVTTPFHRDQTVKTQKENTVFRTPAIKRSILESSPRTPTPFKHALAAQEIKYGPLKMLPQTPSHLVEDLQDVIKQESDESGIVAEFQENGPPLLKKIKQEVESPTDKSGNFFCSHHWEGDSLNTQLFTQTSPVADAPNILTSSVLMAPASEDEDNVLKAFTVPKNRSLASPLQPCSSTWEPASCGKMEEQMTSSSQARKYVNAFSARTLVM
Transcription factor E2F1 (Homo sapiens), sequence (Q01094 whole entry, looked up): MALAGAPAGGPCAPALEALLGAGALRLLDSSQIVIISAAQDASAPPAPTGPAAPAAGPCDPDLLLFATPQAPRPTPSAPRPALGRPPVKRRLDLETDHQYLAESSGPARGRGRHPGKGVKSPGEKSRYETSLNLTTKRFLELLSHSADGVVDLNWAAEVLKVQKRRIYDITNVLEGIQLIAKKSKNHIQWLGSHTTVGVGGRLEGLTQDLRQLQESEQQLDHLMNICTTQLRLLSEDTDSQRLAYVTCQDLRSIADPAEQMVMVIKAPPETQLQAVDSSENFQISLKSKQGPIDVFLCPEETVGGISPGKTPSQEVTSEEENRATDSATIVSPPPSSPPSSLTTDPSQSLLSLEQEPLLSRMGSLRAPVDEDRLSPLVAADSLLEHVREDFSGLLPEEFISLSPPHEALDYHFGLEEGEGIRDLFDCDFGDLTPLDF
Transcription factor Sp1 (Homo sapiens), sequence (P08047 whole entry, looked up): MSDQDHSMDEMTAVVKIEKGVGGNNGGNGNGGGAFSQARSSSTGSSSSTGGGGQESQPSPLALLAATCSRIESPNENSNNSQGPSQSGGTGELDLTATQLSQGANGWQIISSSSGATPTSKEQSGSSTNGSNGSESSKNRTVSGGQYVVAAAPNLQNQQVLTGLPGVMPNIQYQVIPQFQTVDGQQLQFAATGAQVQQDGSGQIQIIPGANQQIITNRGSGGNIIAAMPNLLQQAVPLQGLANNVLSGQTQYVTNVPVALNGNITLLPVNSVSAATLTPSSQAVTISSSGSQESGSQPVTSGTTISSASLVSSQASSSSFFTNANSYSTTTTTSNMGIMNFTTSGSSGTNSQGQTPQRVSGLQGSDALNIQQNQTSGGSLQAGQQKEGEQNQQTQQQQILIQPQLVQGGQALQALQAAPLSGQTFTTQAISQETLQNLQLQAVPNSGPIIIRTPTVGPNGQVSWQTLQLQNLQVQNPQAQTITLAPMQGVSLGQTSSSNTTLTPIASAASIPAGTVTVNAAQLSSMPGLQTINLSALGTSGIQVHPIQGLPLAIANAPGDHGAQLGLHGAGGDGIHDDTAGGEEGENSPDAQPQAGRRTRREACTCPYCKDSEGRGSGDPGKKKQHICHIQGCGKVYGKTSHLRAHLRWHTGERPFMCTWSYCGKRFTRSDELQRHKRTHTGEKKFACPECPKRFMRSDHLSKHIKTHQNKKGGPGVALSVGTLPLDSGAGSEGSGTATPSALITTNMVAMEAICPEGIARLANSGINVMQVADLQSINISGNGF

For `CCc1cccc(C)c1N(C(=O)CCl)[C@@H](C)COC`, the outcome in test [1], in test [2], in [3], in test [4], in test [5] and in [6] was inactive. Also, the compound was classed as inactive in test [7], in [8], in test [9], in test [11], in test [12] and in test [13]. Further, the call in [14], in test [15], in test [16], in test [17], in test [18] and in [19] was inactive. The result in [20] was inactive. Also, the AC50 in test [10] is 0.474 µM (active).
Turning to `CC=Cc1ccc2c(c1)OCO2`, the outcome in test [1], in [2], in test [3], in test [4], in [5] and in [6] was inactive. Besides, the outcome in test [7], in [8], in test [9], in test [10], in test [11] and in test [12] was inactive. Further, the outcome in test [13], in test [14], in test [16], in test [17], in [18] and in [19] was inactive. Also, in test [20], the call was inactive. In test [15], the AC50 was 80.8 µM (active).
For the compound `Nc1cc(Cl)cc(Cl)c1`, the outcome in test [1], in test [2], in test [3], in [4], in test [5] and in test [6] was inactive. Further, the call in test [7], in [8], in test [9], in [10], in [11] and in [12] was inactive. In addition, the compound was classed as inactive in test [13], in test [14], in test [16], in test [17], in test [18] and in test [19]. Also, the call in test [20] was inactive. In test [15], the AC50 was 79 µM (active).
As to `CN1C(=O)CCS(=O)(=O)C1c1ccc(Cl)cc1` (stereo not given), the result in [1], in [2], in test [3], in test [4], in test [5] and in [6] was inactive. In addition, the compound was called inactive in test [7], in test [8], in test [9], in test [10], in test [11] and in [12]. Besides, the call in test [13], in test [14], in test [15], in [16], in [17] and in test [18] was inactive. Further, the compound was classed as inactive in test [19] and in [20].
`CCC(=O)c1ccc(Cl)cc1`: the outcome in [1], in [2], in test [3], in test [4], in test [5] and in test [6] was inactive. For the same compound, the call in test [7], in test [8], in test [9], in test [10], in [11] and in test [12] was inactive. Besides, the result in test [13], in [14], in test [15], in test [16], in test [17] and in test [18] was inactive. The result in test [19] and in test [20] was inactive.

What is called AC50 is the midpoint of the concentration-response curve, whichever way the signal moves.
